Screening results as filed in PubChem.
Most compounds without a hit are left out; they make up all but 19% or so of the library.
HT1080 IDH1KD tx: HT-1080 IDH1 knockdown cell toxicity (counter line); HT-1080 IDH1 knockdown viability, ATP luminescence, 48 h; 360,000 compounds, 2% hits; Potency, µM (highest dose often 46.1 µM), for the others: at the highest dose activity, negative = toxicity, hits mostly cytotoxic;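 also: potency is read from the fitted curve at half-maximal effect; 0% = DMSO wells and -100% = cell-free medium wells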
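Assay cells: HT-1080 with IDH1 knockdown, 750 per well, RPMI/5% FBS. Exposure: 48 h at 37 °C following 2 h pre-incubation. Read: CellTiter-Glo luminescence; fitted concentration-response, curve class assigned.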
TDP1 cell noCPT: qHTS for Inhibitors of human tyrosyl-DNA phosphodiesterase 1 (TDP1): qHTS in cells in absence of CPT; DT40 Tdp1-/- hTDP1 cells, no CPT, ATP luminescence, 48 h; Potency, µM (series often up to 46.2 µM), without a hit: at the highest dose activity change, negative = growth inhibition, hits mostly inhibitors; 420,000 compounds, 15% hits; also: potency is read from the fitted curve at half-maximal effect; nearly all actives have a fitted effect of over 55% in size
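Chicken DT40 Tdp1-/- cells stably complemented with human TDP1 were seeded at 400 cells/well with DMSO in place of 20 nM camptothecin. After compound pinning, cells grew at least 48 hr at 37 °C; viability read by CellTiter-Glo luminescence.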
HT1080NT lethal: kills 2HG-producing HT-1080-NT fibrosarcoma cells; Potency, µM (titrated, usually from 46.1 µM), inactives show at the top dose activity, negative = less viability, actives largely listed as cytotoxic; 360,000 compounds, 1.6% hits; HT-1080-NT fibrosarcoma viability, CellTiter-Glo ATP luminescence, 48 h; AID 686970;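 also: NT is the 2HG producing partner of a matched IDH1 knockdown line; potency is read from the fitted curve at half-maximal effect; 0% = DMSO-treated cells and -100% = media-only wells without cells; nearly all actives have a fitted effect of over 55% in size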
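Compounds were tested in concentration-response format on HT-1080-NT cells for 48 hours at 37 degrees C. Cell viability came from CellTiter-Glo luminescence; curves were classified by r2, response magnitude and activity.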
TDP1 cell CPT: growth inhibition of DT40 Tdp1-/-;hTDP1 cells with camptothecin (screen for TDP1 inhibitors). chicken DT40 Tdp1-/-;hTDP1 cells + 20 nM CPT, ATP luminescence, 48 h. Potency, µM (top dose mostly 46.2 µM), inactives show top-dose activity change, negative = growth inhibition, hits mostly inhibitors. 420,000 compounds, 12% hits. AID 686979; also: potency is read from the fitted curve at half-maximal effect; nearly all actives have a fitted effect of over 55% in size
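Chicken DT40 Tdp1-/- cells complemented with human TDP1, 400 cells/well, exposed to compounds plus 20 nM camptothecin for at least 48 h at 37 C; viability read as ATP content by CellTiter-Glo luminescence.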
IL-1B inflam inh: inhibitors of inflammasome signaling (IL-1 beta secretion). 360,000 compounds, 4.7% hits. THP-1 LPS/ATP IL-1B secretion, AlphaLISA, 16 h; hits give low values. activity change, % at 57.5 µM; in the data active = activity change below about -50%; inconclusive = mostly about -30% to -49%
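THP-1 cells pretreated 1 hr with compounds (up to 57.5 uM final), then stimulated with LPS (250 ng/mL final) plus ATP (1.25 mM final); secreted IL-1B measured by AlphaLISA after 16 hr, decreased signal indicating inhibition.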
ELG1 repair inh: inhibitors of ELG1-dependent DNA repair in HEK293T cells | Potency, µM (highest dose often 46.1 µM), without a hit: top-dose activity change, negative = inhibition, usual class: inhibitors | 330,000 compounds, 2.3% hits | HEK293T ELG1-luciferase reporter, luminescence, 16 h; DNA damage induced by 5-fluorouridine | AID 504467; also: potency is read from the fitted curve at half-maximal effect; nearly all actives have a fitted effect of over 55% in size
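DMSO vehicle served as the neutral condition. Each well held 2,000 cells given 5-fluorouridine plus compound; after 16 hr at 37 °C/5% CO2, ONE-Glo was added and luciferase measured 30 min later.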
An asterisk follows results filed as active; ? = inconclusive; · = no result given. Unless noted, calls follow the shape of the dose curve; as a rule, active = well fitted curve in the direction sought with a large enough effect; inconclusive = small, poorly fitted or top-dose-only effect, or another doubt; inactive = no such curve, though single readings can be large; an effect the other way counts as inactive or inconclusive. Unless noted, % is scaled to controls: 0 for no effect and ±100 for the full control effect.

SMILES	HT1080 IDH1KD tx	TDP1 cell noCPT	HT1080NT lethal	TDP1 cell CPT	IL-1B inflam inh	ELG1 repair inh
Cc1cccc(CN2C(=O)N/C(=C/c3ccc(C)s3)C2=O)c1	?	16.4µM*	-27.3%	20.6µM*	0.1	4.1%
CCOC(=O)CN1C(c2ccc(O)cc2)Nc2ccc(Br)cc2C1c1ccccc1 (stereo unspecified)	?	?	16.4µM*	14.6µM*	-101.5*	?
Cc1ccc(CN(C)c2nc(-c3cccnc3)nc3ccccc23)o1	-12.7%	16.4µM*	-29.8%	?	-27.7	10.1%
Cc1c(F)cccc1NS(=O)(=O)c1ccc(OCCNS(C)(=O)=O)cc1	-1.2%	-51.4%	-0.9%	?	-18.1	?
Cc1cc2c(=O)n(C)c(SCC(=O)Nc3ccccc3C)nc2s1	-6.4%	?	-2.2%	?	35.9	?
Cc1cccc(Cn2c(=O)n(Cc3ccccc3)c(=O)c3c2c2cc(C)ccc2n3C)c1	·	-18.8%	·	-5.0%	·	·
CCOC(=O)c1nc(C)n(-c2cc(Cl)ccc2Cl)n1	-0.5%	-6.8%	-1.3%	-4.1%	-11.7	-0.7%
FC(F)(F)c1cc(Cl)c2nc(-c3ccco3)c(Cc3ccccc3C(F)(F)F)n2c1	?	14.6µM*	-8.5%	?	0.0	·
COC(=O)c1ccccc1NC(=O)c1cnn2c(C(F)F)cc(C3CC3)nc12	?	14.6µM*	?	?	-9.2	?
COc1cc(NC(=O)N2CCc3nc(Nc4cc(Cl)cc(Cl)c4)ncc3C2)cc(OC)c1OC	?	?	?	23.1µM*	?	·
C/C(=N\Nc1ccc(Cl)c(C(=O)O)c1)c1ccccn1	4.5%	22.5%	8.8%	1.6%	40.9	?
NC(=O)CC(NC(=O)c1ccccc1)c1ccc(N2CCN(c3ccccc3)CC2)c([N+](=O)[O-])c1 (stereo unspecified)	-9.8%	13µM*	-7.4%	20.6µM*	-9.5	?
CCOC(=O)[C@]12CCC=C1N(Cc1ccco1)C(=O)[C@H](CC(=O)NCCc1ccccc1OC)C2	2.2%	?	12.4%	?	-8.3	·
CCOc1ccc(S(=O)(=O)NNS(=O)(=O)c2ccc(C)cc2C)cc1	10.8%	3.2%	1.3%	11.4%	-4.2	0.5%
CC(C)(C)c1ccc(C(=O)Nc2ccc(N3CCOCC3)cc2)cc1	?	18.4µM*	?	18.4µM*	?	18.4µM*
CN(C(=O)COC(=O)Cc1ccc(Br)cc1)c1c(N)n(Cc2ccccc2)c(=O)[nH]c1=O	0.1%	?	2.5%	-26.9%	-9.7	·
O=C(Nc1cccc(Cl)c1)NC1CCN(C2CCCCC2)C1 (stereo unspecified)	-29.2%	?	-26.3%	-3.0%	-8.9	0.0%
CN(C)c1ccc(-c2cccc(C3CC=CC4C3C(=O)N(Cc3ccccc3)C4c3ccc(C(F)(F)F)cc3)c2)cc1 (stereo unspecified)	0.8%	23.1µM*	0.4%	11.6µM*	26.9	8.3%
COc1ccc(C(=O)N/N=C/C(Br)=C/c2ccccc2)cc1	-13.2%	14.6µM*	-11.3%	13µM*	-57.7*	3.4%
COc1ccccc1CNC(=O)Nc1nc(C(N)Cc2ccc(Cl)cc2)cs1 (stereo unspecified)	20.6µM*	?	14.6µM*	?	-13.4	·
CC(=O)N1CCC[C@@]2(CCN(C(=O)Nc3ccccc3)C2)C1	·	-1.2%	·	3.6%	·	·
COC(=O)c1c(NC(=O)/C=C/C(=O)O)sc(C)c1-c1ccc(C(C)C)cc1	?	20.6µM*	?	4.61µM*	-101.3*	-18.0%
Cn1c(NC(=O)C[n+]2cc(-c3ccc(Cl)cc3)n3c2CCC3)cc(=O)n(C)c1=O	12.4%	?	?	-25.5%	10.1	2.1%
Cc1ccc(C(=O)NC(=S)N2CCN(C(=O)OC(C)(C)C)CC2)cc1Br	-0.4%	13µM*	7.6%	18.4µM*	0.0	?
NC(=O)c1cnn2c(-c3cccc(C(F)(F)F)c3)ccnc12	13.9%	0.2%	8.8%	5.9%	·	2.7%
